Data published in ChEMBL document CHEMBL4513216, “Probing the Open Global Health Chemical Diversity Library for Multistage-Active Starting Points for Next-Generation Antimalarials” (ACS Infect Dis, 2020).
Among all 69,000 compounds or so, about 8,600 (12%) showed an effect of 50% or more. The full list was thinned out, with strong results kept by preference.

Tested on: Plasmodium berghei
Experiment: Screen against P. berghei liver stage (PbLuc), transformed with Luciferase, at 10uM
Format: functional, HepG2
Conditions: tested at 10 uM

Row | Structure (SMILES) | INHIBITION
1 | COC(=O)C(CNC(=O)Nc1nncs1)Cc1cccc(C)c1 (stereo not given) | 76.8%
2 | COC(=O)[C@H]1C[C@@H](O)CCN1S(=O)(=O)c1ccc(F)cc1F | 34.2%
3 | CC(Cc1cn(CCc2n[nH]c(=O)[nH]2)nn1)c1ccccc1 (stereo not given) | 18.5%
4 | O=C(c1cnc2n1CCCC2)N1CCCC1 | 66.1%
5 | CC(C)c1ccc(OCCNC(=O)CN2CCN(C)CC2C)cc1 (stereo not given) | 32.7%
6 | CC(C)CN1CC[C@@H]2[C@H](CC1)N(C(=O)c1ccccc1)CCS2(=O)=O | 36.9%
7 | CCOc1ccc2[nH]c(=O)c(CN3CCC(N4CCCC4)CC3)cc2c1 | -1.54%
8 | CCOCCN1CCC(c2cnccn2)CC1 | 32.7%
9 | O=C(CN1CCCC(c2ccn[nH]2)C1)N1CCCc2ccccc21 (stereo not given) | 21.8%
10 | O=C(c1c[nH]c(=O)[nH]1)N1CCCC2(CCC(=O)N(C3CCCC3)C2)C1 (stereo not given) | 37.7%
11 | Cc1cn2c(=O)c(-c3ccnc(N[C@@H]4CCOC4)n3)cnc2s1 | 17.4%
12 | Cc1cccc(N2CC3(CCN(S(=O)(=O)C4CC4)C3)C2)n1 | 34.6%
13 | Cc1ccccc1-c1cc(NC(=O)Cn2ccccc2=O)n(C)n1 | -3.94%
14 | O=C(NCCNc1ccc(C(F)(F)F)cn1)c1ccc(F)cc1Cl | 3.73%
15 | N#Cc1ccc(S(=O)(=O)NC(=O)c2ccc3c(c2)COC3)cc1 | 6.61%
16 | CC(=O)N1CCC(c2c(CN(C)C)cnc3cc(C)nn23)CC1 | -0.8%
17 | Cc1ccc(N2CCO[C@H]3CN(Cc4cc(C)on4)CC[C@H]3C2=O)cn1 | 48.6%
18 | Cn1ccnc1CN1CCN(c2ccc(C#N)cc2F)CC1 | 53.3%
19 | c1ccc(-c2nc3c(c(NCCn4ccnn4)n2)CCNCC3)nc1 | -3.01%
20 | COc1ccc(N2CCN(C(=O)[C@@H]3C[C@@H](O)CN3)CC2(C)C)cc1 | 35.3%
21 | CC(=O)N1CCCN(c2cc(C3CN(C)CCO3)nc(C)n2)CC1 (stereo not given) | 36.4%
22 | c1csc(CN2CCc3ncnc(C4CCOC4)c3CC2)c1 (stereo not given) | 33%
23 | CCc1cc(CNC(=O)N2CCN(c3nc(C)c(C)s3)CC2)on1 | 32.4%
24 | Cc1nc(C)c(C(C)NCc2cnc(N3CCOCC3)nc2)s1 (stereo not given) | 43.5%
25 | CCOc1ccc(C(=O)CCC(=O)NCc2csc(N)n2)cc1C | 56.1%
26 | Nc1nc2c(c(NC(=O)Nc3ccc(Cl)c(Cl)c3)n1)CCCC2 | -10.3%
27 | CCN(Cc1ccco1)C(=O)c1cc(OC)c2c(c1)OCCO2 | 10.3%

Row | Structure (SMILES) | INHIBITION
28 | COCCOc1ccc(CNc2nc3ccccc3nc2N)cn1 | 80.9%
29 | CNS(=O)(=O)c1cccc(CNc2nccc(C(F)(F)F)n2)c1 | 71.3%
30 | COCC1CN(CC2CC2)Cc2ncn(CC3CC3)c21 (stereo not given) | 13.5%
31 | CC(NCC1(N(C)C)CCOCC1)c1ccc(SC(F)F)cc1 (stereo not given) | 40.5%
32 | CCS(=O)(=O)CCN1CCN(C2CCC(C(C)C)CC2)CC1 (stereo not given) | 13.8%
33 | COc1ccc(C2=Nn3c(CCN)nnc3-c3ccccc3C2)cc1 | 21.7%
34 | CN(Cc1ncnn1C1Cc2ccccc2C1)C1CCS(=O)(=O)C1 (stereo not given) | 25.4%
35 | c1cncc(C2COC3(CCN(Cc4nccs4)CC3)C2)c1 (stereo not given) | 36.2%
36 | Cc1nn(C)cc1C1SCC(=O)Nc2c1c(O)nn2C(C)C (stereo not given) | 30.5%
37 | CCc1cnc(C)nc1NCCSc1nnc(C)n1CC | 55.7%
38 | Cc1ccc(OCC(O)CN2CCC(Cn3cccn3)CC2)cc1 (stereo not given) | 28.5%
39 | O=C1CCOC[C@]2(CN(Cc3ccccc3)C[C@H]2c2cccc(F)c2)N1 | -38.8%
40 | COCc1noc(Cn2c(C3CC3)nc3ccccc32)n1 | 39.2%
41 | C=C(C)CN1CCN(Cc2cnc(-c3ccccc3C)nc2)CC1 | 9.93%
42 | Cc1nn(C)c(N(C)C)c1CNCCS(C)(=O)=O | -21.915%
43 | COc1ccc(C(O)CNC(=O)NCc2c(C)cc(C)[nH]c2=O)cc1 (stereo not given) | 16.9%
44 | O=C(O)C1CCCN(C(=O)CCn2ccc3c(Cl)cccc32)C1 (stereo not given) | 63.1%
45 | CN(C)c1cc(C2CCCN2Cc2ccccc2OCC(=O)O)ccn1 (stereo not given) | 24.4%
46 | Cc1cc(C(=O)NCC(C)N2CCc3ccccc32)on1 (stereo not given) | -25.9%
47 | Cc1c(NC(=O)c2noc3c2CCCC3)cnn1C | 10%
48 | CC(C)c1cc(COCCCC(=O)O)no1 | 38.2%
49 | N#Cc1ccc(C(=O)N2CCc3c(COCC4CC4)cncc3C2)cc1 | 43%
50 | Cn1cc(C(=O)N2CC[C@@H]3[C@@H]2CCN3Cc2cccnc2)cn1 | 10.8%
51 | Cc1noc(C(C)N2CCN(c3ncnc4ccccc34)CC2)n1 (stereo not given) | 51.3%
52 | Cc1cccc(O[C@H]2COCCN(Cc3sc(C)nc3C)C2)n1 | -60.9%
53 | CCOc1ncccc1NC(=O)NC1CCN(C(C)=O)CC1 | 5.7%
54 | Cc1nc(CO[C@H]2CN(C(=O)c3cccn3C)[C@@H]3COC[C@H]23)cs1 | 38.5%

Row | Structure (SMILES) | INHIBITION
55 | CC(C)C(Sc1cccs1)C(=O)NCc1cccnc1 (stereo not given) | 18.4%
56 | Cc1cnccc1N1CCN(C(=O)CCCN2CCCCC2)CC1 | 21.7%
57 | Cc1nc(CN2CCOCC3(CCN(c4cccnc4)CC3)C2)cs1 | 14.4%
58 | Cc1n[nH]c(C)c1C1COCCN1C(=O)c1cccc(F)c1F (stereo not given) | -0.25%
59 | Cc1noc(NS(=O)(=O)c2ccc(Cl)s2)c1C | 44.7%
60 | Cc1nccn1CCCNc1ccc(Cl)c(C#N)n1 | -9.39%
61 | CC(C)C(NC(=O)NCc1cccnc1N(C)C)c1cccs1 (stereo not given) | 17.5%
62 | Cn1cnc2c1CCN(CCCS(=O)(=O)c1ccccc1)C2 | -1.14%
63 | CN(CC1(CO)CC1)C(=O)C1CCC(=O)N(Cc2ccc(Cl)cc2)C1 (stereo not given) | 70.4%
64 | CCN(CC)C(=O)c1nc2c(s1)CCN(C(=O)Nc1ccccc1)CC2 | 58.3%
65 | CC1=N[C@@]2(CC[C@@H]3CN(Cc4ccccc4C)C[C@@H]32)C(=O)N1CC1CC1 | 28.4%
66 | O=C1COC2(CCN(CC3CCC3)CC2)CN1c1cncnc1 | 8.67%
67 | OCCCNc1cccc(COC2CCCCC2)c1 | 17.5%
68 | CC1NC(=O)COC12CCN(C(=O)Cc1ccsc1)CC2 (stereo not given) | -28.6%
69 | COC(=O)C1CCN(C(=O)Cn2ccc(-c3ccc(F)cc3)n2)CC1 | -36.4%
70 | NC(=O)c1cnn2c(C3CCN(CCO)CC3)ccnc12 | 14.55%
71 | O=C1NC2(CCNCC2)CC1c1cccnc1 (stereo not given) | 52.3%
72 | NC(=O)C1CCN(C(=O)NCc2csc(Br)c2)CC1 | 16.9975%
73 | O=C(c1ccnc(CC2COc3ccccc3C2)c1)N1CCCC1 (stereo not given) | 31.5%
74 | CC(C)(C)NC(=O)COc1ccc(CNCCOc2ccccn2)cc1 | 18.6%
75 | CCCC(=O)N(CCCN1CCOCC1)c1nc2c(Cl)cccc2s1 | 71.4%
76 | N#Cc1ncn(CCS(=O)(=O)c2ccccc2)n1 | 65.4%
77 | O=C1N(CC2CC2)CCCC1(O)CN1CCc2[nH]ncc2C1 (stereo not given) | 79.1%
78 | CC(C)n1cc(CN2CCCN(C(=O)CC3CCCO3)CC2)cn1 (stereo not given) | -4.94%
79 | O=C(CCc1ccccc1)C1CCCN(C(=O)c2cncc(Cl)c2)C1 (stereo not given) | 42.5%
80 | CC(C1CC1)N(C)Cc1nnc(-c2ccco2)o1 (stereo not given) | 21.5%
81 | COc1ccc(NC(=O)c2ccc(CN3CC[C@H](O)C3)cc2)c(OC)n1 | 26.7%

Row | Structure (SMILES) | INHIBITION
82 | c1cc(CN2CCC(c3nnc4n3CCCCC4)CC2)c2nonc2c1 | 64.4%
83 | Cc1nnc(SC2CCN(c3sccc3C#N)C2=O)s1 (stereo not given) | 16.8%
84 | Cc1cccc(CN2CC[C@@H]3[C@@H]2CCN3C(=O)c2cc(C)oc2C)n1 | -6.23%
85 | CC(CNC(=O)Nc1cn[nH]c1)N1CCCC1 (stereo not given) | -21.9%
86 | CN1CCCCC1(C)C(=O)N1CCC(c2ccccn2)CC1 (stereo not given) | 19.825%
87 | Cc1cc(C2CCC2)nc(N2CCN(Cc3nccn3C)CC2)n1 | 84.1%
88 | NC(=O)c1ccc2c(c1)nc1n2CCN(Cc2ccccc2)C1 | 16.6%
89 | Oc1cc(C2CCNCC2)nc(-c2ccsc2)n1 | -33.6%
90 | CC(=O)Nc1ccc2nc(CN(C)Cc3snnc3C)ccc2c1 | 11.4%
91 | O=C(CCc1cccs1)N1CCC(N2CCNC2=O)CC1 | 27.8%
92 | Cc1cc(C(=O)N[C@H]2CN(CCC(N)=O)C[C@@H]2C2CC2)sc1C | 50.5%
93 | CN(C)C(=O)N1Cc2ccccc2C2(CCNCC2)C1 | 12.4%
94 | CC(C)Oc1ncccc1CNC(=O)N1CCSCC1 | 9.14%
95 | Cc1nc2ccccc2nc1CN(C)CC1CCCN1c1cccnn1 (stereo not given) | 10.2%
96 | Cn1c(C2CCCN2C(=O)CN2CCCC2=O)nc2ccccc21 (stereo not given) | 24.7%
97 | CCOCCN1CCN(Cc2nc(C)no2)CC1CC (stereo not given) | 54.4%
98 | Cc1nc(COc2ccc(OC3CCCCNC3=O)cc2)oc1C (stereo not given) | 64.9%
99 | Cc1cc(NC(=O)Cn2ncc(SCC(N)=O)c(Cl)c2=O)ccc1Br | 49.7%
100 | Nc1nccc(C2CCN(CCO)C2)n1 (stereo not given) | 15.5%
101 | COc1ccc(C2=CN=C(C(F)(F)F)CC2N)cc1 (stereo not given) | -0.371%
102 | COc1cccc(CN2CCN(Cc3ccc4nonc4c3)CC2=O)c1 | 24.9%
103 | CCCc1cc(NCCCC2CCOC2)n2nccc2n1 (stereo not given) | -7.65%
104 | O=C1NCCN1C1CCN(Cc2nc(-c3ccccc3)no2)CC1 | 92.3%
105 | Cc1cccc(C)c1NC(=O)c1cccc(CN2CCCC2C)c1 (stereo not given) | 41.5%
